Only some compounds are listed: those with a hit (about 7.4% of all), similar ones and a draw of the others.
ELG1 genotox: induces genotoxicity in HEK293T cells with luciferase-tagged ELG1. Potency, µM (series often up to 46 µM), without a hit: top-dose activity change, positive = activation, actives largely listed as activators. 330,000 compounds, 1.3% hits. AID 504466. HEK293T ELG1-luciferase reporter, luminescence, 16 h; further: % of control where 0% means no effect; nearly all actives have a fitted effect of over 60% in size
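HEK293T cells expressing luciferase-tagged ELG1 were treated with compound or DMSO for 16 hr at 37°C. Luciferase activity was then read after 30 min with ONE-Glo at room temperature; rising signal flags genetic stress.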
Rab9 promoter act: activates the Rab9 promoter; 320,000 compounds, 2.8% hits; Huh7 Rab9 promoter-luciferase reporter, luminescence, 24 h; AID 485297; Potency, µM (doses to about 9.22 µM), for inactives: at the highest dose activation, negative = inhibition, most hits filed as activators; further: % of control where 0% means no effect; nearly all actives have a fitted effect of over 60% in size
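Huh7 cells stably carrying Rab9 promoter–luciferase reporter, plated 1500 cells/well, compound added after 2 h and incubated 24 h at 37 °C; luciferase luminescence then read after 10 min with detection reagent.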
FLuc counter: inhibits or activates purified firefly luciferase, miR-21 counter-screen. purified FLuc, Km substrates, luminescence inhibition. Potency, µM (series often up to 57.5 µM), without a hit: top-dose activity change, negative = inhibition, actives largely listed as inhibitors. 360,000 compounds, 6.9% hits. AID 588342;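 further: plate controls were vehicle for no effect and reference inhibitor for full effect; nearly all actives have a fitted effect of over 55% in size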
Target sequence (P08659 whole entry, looked up): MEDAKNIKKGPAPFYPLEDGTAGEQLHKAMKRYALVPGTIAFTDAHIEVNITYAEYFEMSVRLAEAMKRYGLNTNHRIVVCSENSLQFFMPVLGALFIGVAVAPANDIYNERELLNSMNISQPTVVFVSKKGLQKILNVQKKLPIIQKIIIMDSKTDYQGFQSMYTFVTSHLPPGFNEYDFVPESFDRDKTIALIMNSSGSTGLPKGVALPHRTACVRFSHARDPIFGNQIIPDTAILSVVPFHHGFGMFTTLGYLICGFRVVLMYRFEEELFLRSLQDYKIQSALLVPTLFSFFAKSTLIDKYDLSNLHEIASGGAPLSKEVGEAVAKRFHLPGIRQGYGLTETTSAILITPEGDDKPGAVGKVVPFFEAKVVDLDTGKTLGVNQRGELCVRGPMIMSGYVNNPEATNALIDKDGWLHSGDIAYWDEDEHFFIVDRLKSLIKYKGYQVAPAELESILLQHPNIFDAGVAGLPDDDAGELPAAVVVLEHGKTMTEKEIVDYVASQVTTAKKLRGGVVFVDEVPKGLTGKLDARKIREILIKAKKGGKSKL
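Purified P. pyralis luciferase (10nM final) with 10uM D-luciferin and 10uM ATP (Km levels) in 50mM Tris acetate pH 7.5, 10mM Mg acetate, 0.01% Tween-20, 0.05% BSA; qHTS 6-point titration, ~60 µM downward; luminescence read.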
SMN2 splice up: SMN2 splice variant enhancement. HEK293 SMN2-luciferase splicing reporter, luminescence, 30-36 h. Potency, µM (top dose mostly 46.1 µM), for inactives: at the highest dose activity change, positive = activation, hits mostly activators. 210,000 compounds, 2.8% hits; further: % of control where 0% means no effect; nearly all actives have a fitted effect of over 55% in size
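HEK293 cells carry an SMN2 minigene-luciferase reporter in which exon 7 inclusion puts luciferase in frame. Cells were seeded at 2000 cells/well, attached for 10-12 hours, then exposed to compounds for 30-36 hours at 37C before ONE-Glo luminescence.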
NPC1 promoter act: activators of NPC1 promoter. AID 485313. Huh7 NPC1 promoter luciferase reporter, 24 h. 320,000 compounds, 2.4% hits. Potency, µM (titrated, usually from 9.22 µM), for inactives: top-dose activation, hits mostly activators; further: % of control where 0% means no effect; nearly all actives have a fitted effect of over 60% in size
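Readout is luciferase luminescence, reflecting NPC1 promoter activation in stably transfected Huh7 cells after 24 h compound exposure at 37 °C in reduced-serum medium with 10% FBS.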
* marks the source's active call; other numbers are inactive results; ? = inconclusive; · = no result given; [ ] = remark or other dose. The call rests on the fitted dose curve; in most records, active means well fitted curve in the direction sought with a large enough effect; inconclusive means small, poorly fitted or top-dose-only effect, or another doubt; inactive means no such curve, though single readings can be large; an effect the other way counts as inactive or inconclusive. Potency means the concentration at half of the fitted maximal effect.

SMILES	ELG1 genotox	Rab9 promoter act	FLuc counter	SMN2 splice up	NPC1 promoter act
CCCCNC(=O)C1CCN(Cc2ccc(OCc3ccccc3)cc2)CC1	?	?	19µM*	?	?
O=S(=O)(Nn1cnnc1)c1ccc(F)cc1	-0.4%	2.6%	-14.1%	7.4%	-0.1%
CCOC(=O)c1nn(-c2ccc(Cl)cc2)cc1O	?	?	10.7µM*	·	?
CC(C)(C)[C@H](NC(=O)c1ccc(N)c(Cl)c1)C(=O)N1CCC[C@H]1C(=O)N[C@H](C#N)Cc1nn[nH]n1	·	-0.6%	4.2%	·	-3.0%
COc1ccc(-c2csc(-n3ncc(-c4cccs4)c3N)n2)cc1	1.3%	6.4%	4.26µM*	-5.7%	-5.9%
Nc1ccc(OCCc2ccccc2)cc1	17.4%	?	-12.1%	·	?
CCc1cccc(C)c1NS(=O)(=O)c1ccc2c(c1)NC(=O)C(C)C(=O)N2 (configuration not stated)	·	·	-1.2%	·	·
CCC(CC)c1nnc(NC(=O)C2CSC3(C)CCC(=O)N23)s1 (configuration not stated)	-0.2%	-2.8%	0.7%	·	0.0%
CCOC(=O)C1=C(CS(=O)(=O)c2ccccc2)NC(=O)NC1c1ccccc1OC (configuration not stated)	-0.3%[9.26 µM]	-8.6%	-1.8%	·	5.1%
O=C(NC1=NCCS1)c1ccc(N2CCCC2=O)cc1	7.8%	?	-7.9%	?	19.7%
N#C/C(=C\c1ccc2c(c1)OCCO2)C(=O)NC1CCCCC1	?	5.2%	4.78µM*	·	-2.9%
Cc1ccc(S(=O)(=O)Oc2ccccc2/C=N/Nc2ccc(C(=O)O)cc2)cc1	0.4%	16.0%	19µM*	·	0.0%
Cn1c(CNC(=O)CNC(=O)Cc2ccc(Cl)cc2)cc(=O)n(C)c1=O	2.6%	2.5%	1.4%	·	16.3%
O=C(Oc1ccc(C(=S)N2CCCCC2)cc1)c1ccccc1F	-1.8%	-1.2%	?	-2.7%	1.3%
Cc1ccc(/C=N/Nc2nnc(Cl)c3ccccc23)cc1	2.31µM*	?	0.601µM*	4.47µM*	?
CN(C)CCNC(=O)CCCn1c(=O)c2cccn2c2ccccc21	·	·	15.1µM*	·	·
Cc1ccc(NC(=O)CSc2ncc3c(n2)-c2ccccc2N(Cc2cccc(F)c2)S3(=O)=O)cc1F	·	·	-3.6%	·	·
O=C(CSc1ncc(S(=O)(=O)c2ccc(Br)cc2)c(=O)[nH]1)NCc1ccc(Cl)cc1	·	·	8.49µM*	4.5%	·
Nc1ccc2nc(COc3ccccc3)[nH]c2c1	7.2%	14.6%	?	·	1.4%
CCOC(=O)c1c(N2C(=O)Nc3ccccc3N2O)n[nH]c1-c1cccc(Cl)c1	-5.5%	15.4%	?	-19.2%	-8.4%
CCC1Oc2ccccc2C(=O)N(CC(=O)c2ccc3c(c2)OCCO3)C1=O (configuration not stated)	?	?	4.78µM*	·	?
Clc1ccccc1-c1nc(N/N=C/c2cccnc2)c2ccccc2n1	-2.5%	-0.6%	0.5%	-20.5%	2.7%
COc1ccc(NC(=O)c2ccc(-c3nc(CSc4ccccc4)c(C)o3)cc2)c(OC)c1	·	·	5.1%	·	·
Cc1ccccc1C(=O)N/N=C/c1ccncc1	6.9%	10.7%	?	-0.9%	12.8%
CCOC(=O)Cc1csc(N)n1	1.1%	10.0%	-0.7%	-4.4%	-0.9%
SMILES	ELG1 genotox	Rab9 promoter act	FLuc counter	SMN2 splice up	NPC1 promoter act
COc1ccc(/C=C2\SC(=S)NC2=O)cc1OS(=O)(=O)c1ccc(NC(C)=O)cc1	-6.9%	-1.8%	26.9µM*	18.5%	-0.9%
COc1ccc(C(=O)Nc2ccc(Nc3ccccc3)cc2)cc1[N+](=O)[O-]	-10.5%	-0.8%	0.8%	·	-5.6%
Cc1ccc2nc(SCC(=O)c3ccccc3)nc(=O)n2c1	?	?	10.7µM*	·	2.51µM*
O=C(COC(=O)c1ccc(O)cc1)Nc1ccc2c(c1)OCO2	10.0%	·	·	·	·
CC(=O)Nc1ccc(NC(=S)NC(=O)/C=C/c2ccco2)cc1	-2.0%	4.1%	-1.2%	·	0.5%
O=C(COc1ccccc1)NS(=O)(=O)c1ccc(Cl)cc1	9.8%	5.5%	16.9µM*	·	15.6%
C/C(CC(=O)Nc1ccc(N(C)C)cc1)=N\NC(=O)c1ccc([N+](=O)[O-])cc1Cl	-2.5%	10.6%	-2.2%	9.1%	-3.8%
O=C(CCCCCN1C(=O)c2cccc3cccc(c23)C1=O)NC1CCS(=O)(=O)C1 (configuration not stated)	5.3%	-2.2%	15.1µM*	·	-4.9%
c1ccc(COc2ccc(-c3csnn3)cc2)cc1	25.8%	2.82µM*	2.39µM*	?	1.78µM*
Cc1ccc(C)c(CN2CCSCC2)c1	-0.8%	1.0%	0.5%	·	-0.8%
CC1C(=O)Nc2ccc(S(=O)(=O)NCc3ccc(N(C)C)cc3)cc2NC1=O (configuration not stated)	·	·	-2.2%	·	·
COCCCn1nnnc1SCC(=O)Nc1ccc2c(c1)OCCO2	3.2%	-1.3%	-9.4%	·	-0.8%
Cc1nc(SCC(=O)Nc2ccc(OCc3ccccc3)cc2)n[nH]1	15.1%	?	12µM*	·	27.4%
Cc1ccc(C)c(CN2C(=O)c3ccccc3S(=O)c3ccc(C(=O)N4CCN(c5ccccn5)CC4)cc32)c1 (configuration not stated)	-13.8%	0.8%	0.4%	4.47µM*	-5.1%
CC(C)(C)c1ccc2c(c1)C(=O)c1ccccc1C2=O	?	0.562µM*	1.35µM*	·	0.891µM*
COc1cc2cc(C#N)c(SCC(=O)N3CCOCC3)nc2cc1OC	8.6%	4.4%	-1.3%	12.6µM*	14.4%
CCOC(=O)CSc1nc2cc(OC)c(OC)cc2c2nc(-c3ccccc3)nn12	·	·	1.5%	3.9%	·
CCOC(=O)c1[nH]c2ccc(F)cc2c1NC(=O)c1cc(OC)c(OC)c(OC)c1	0.7%	8.1%	1.0%	22.4µM*	-0.2%
COc1ccc(S(=O)(=O)Nc2cccc(-c3ccc(N4CCCCCC4)nn3)c2)c(OC)c1	?	?	8.49µM*	·	?
CCN=c1scc(-c2ccccc2)n1/N=C/c1ccccn1	?	0.562µM*	0.601µM*	14.1µM*	0.355µM*
O=C(CCc1nnc(-c2ccc3c(c2)OCO3)o1)NC(c1ccccn1)C(F)(F)F (configuration not stated)	18.0%	27.3%	-18.5%	·	17.9%
Cc1ccc(NC(=O)CSCC(=O)NCc2ccco2)cc1	0.0%	-3.5%	1.4%	·	-7.6%
CC(C)c1ccc(N(CC(=O)NC2CCCC2)C(=O)CCC(=O)Nc2ccccn2)cc1	-1.0%	0.0%	-1.1%	·	1.4%
CCOc1ccc2nc(NC(=O)CCC(=O)c3cccs3)sc2c1	10.3µM*	4.47µM*	1.9µM*	12.6µM*	3.16µM*
CCn1c2ccccc2c2nc3cc(C(=O)O)ccc3nc21	?	29.8%	19µM*	-57.4%	12.6%
